Screens: PubChem BioAssay, National Center for Advancing Translational Sciences (NCATS)
JMJD2A Tudor – blocks the human JMJD2A Tudor domain; AID 504339; O75164; 4.4% of 390,000 active; AlphaScreen JMJD2A-Tudor / H3K4me3 peptide binding; Potency, µM (top dose mostly 114 µM), for the others: top-dose activity change, negative = inhibition, actives largely listed as inhibitors; note: % is set by controls: 0 for no effect and ±100 for the full control effect; nearly all actives have a fitted effect of over 50% in size
PLK1 PBD inh – blocks phosphopeptide binding to human PLK1 polo-box domain; P53350; Plk1 PBD binding of FITC phosphopeptide, fluorescence polarization; Potency, µM, inactives show max response, negative = inhibition, actives largely listed as inhibitors; 2.8% of 360,000 active; AID 720504; note: series mostly up to about 57 µM; % is set by controls: 0 for no effect and ±100 for the full control effect; nearly all actives have a fitted effect of over 65% in size
HP1b chromo inh – inhibitors of HP1-beta chromodomain binding to methylated histone tails. P83916. AID 540317. 0.56% of 390,000 active. Potency, µM (top dose mostly 114 µM), inactives show at the highest dose activity change, negative = inhibition, usual class: inhibitors. AlphaScreen HP1-beta / biotin-H3K9me3 peptide binding; note: nearly all actives have a fitted effect of over 70% in size
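HP1-beta protein (50 nM final) preincubated 30 min at room temperature with biotinylated H3(1-18)K9me3 peptide (50 nM) in PBS pH 7.4, 0.01% Tween-20, then compound added for 30 min. AlphaScreen streptavidin donor/nickel chelate acceptor beads (10 ug/mL final), 30 min dark, luminescence read.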
G9a block – blocks human histone lysine methyltransferase G9a. Potency, µM (highest dose often 102 µM), for the others: top-dose activity, negative = inhibition, actives largely listed as inhibitors. G9a H3K9 monomethylation, AlphaScreen, 2 h. 8.8% of 350,000 active. AID 504332; note: % is set by controls: 0 for no effect and ±100 for the full control effect; nearly all actives have a fitted effect of over 75% in size
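Compounds were preincubated with 20 nM G9a for 15 min, after which biotinylated H3K9 peptide (500 nM) and SAM (20 uM) started a 2 h room-temperature reaction. Monomethylated product was quantified by antibody-based AlphaScreen chemiluminescence.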
12-LOX inh – ALOX12 (human) lipoxygenase inhibition. 1.1% of 580,000 active. Potency, µM (titrated, usually from 108 µM), for inactives: at the top dose activity change, negative = inhibition, actives largely listed as inhibitors. purified 12hLO, xylenol orange hydroperoxide absorbance. P18054. AID 1671190; note: % is set by controls: 0 for no effect and ±100 for the full control effect
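Purified human 12hLO at 150 nM in 25 mM Hepes, 0.01% Triton X-100, pH 7.0, preincubated 15 min at room temperature with compound. Reaction started with 40 uM arachidonic acid, 30 min at room temperature. Hydroperoxide measured by Fe-xylenol orange, 573/405 nm absorbance ratio.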
BAZ2B block – BAZ2B (human) inhibition | Q9UIF8 | AlphaScreen BAZ2B-H3K14Ac peptide displacement | Potency, µM (doses to about 114 µM), without a hit: at the highest dose activity change, negative = inhibition, actives largely listed as inhibitors | 4.4% of 360,000 active | AID 504333; note: % is set by controls: 0 for no effect and ±100 for the full control effect; nearly all actives have a fitted effect of over 60% in size
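AlphaScreen displacement of biotin-H3(5-23)K14Ac peptide (50 nM final) from BAZ2B (50 nM final) in PBS pH 7.4, 0.01% Tween-20; complex preformed 30 min RT, then compounds (top 110 uM) 30 min RT, beads 20 min dark.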
An asterisk follows results filed as active; ? = inconclusive; . = no result shown; [ ] = dose if it differs, or a comment. Only some compounds are listed: those with a hit (about 9% of all), similar ones and a draw of the others. Calls come from the whole dose curve; as a rule, active = well fitted curve in the direction sought with a large enough effect; inconclusive = small, poorly fitted or top-dose-only effect, or another doubt; inactive = no such curve, though single readings can be large; an effect the other way counts as inactive or inconclusive. Potency is the fitted concentration of half-maximal effect.

SMILES	JMJD2A Tudor	PLK1 PBD inh	HP1b chromo inh	G9a block	12-LOX inh	BAZ2B block
CC[C@H](NC(C)C)[C@H](O)c1ccc(O)c2[nH]c(=O)ccc12	.	.	.	17%[59 µM]	-16%[57.4 µM]	.
C=CCc1cc(Cl)ccc1OCCNCCCOC	2.5µM*	-5%	?	20µM*	-15%	3%
CCC(=O)N1CCc2cc(Br)cc(S(=O)(=O)CCC(=O)N(C)c3cccc(C)c3)c21	50µM*	.	?	-3%[12.7 µM]	-30%	45µM*
O=C(Oc1cccc(OC(=O)c2ccco2)c1)c1ccco1	5%	-8%	45%	86%	29%	-32%
O=C(COC(=O)c1ccccc1)NCC1CCCO1 (configuration not stated)	-2%	-3%	29%	-19%[12.7 µM]	281%	2%
Cc1cccc(S(=O)(=O)NC(Cc2c[nH]c3ccccc23)C(=O)O)c1 (configuration not stated)	-20%	1%	8%	-14%[59 µM]	1%	-6%
CCC1(C)Cc2c(sc(NC(=S)NC(=O)c3ccccc3)c2C#N)CO1 (configuration not stated)	-27%	13µM*	-14%	45µM*	-23%	-31%
Cc1ccc([N+](=O)[O-])cc1NC(=O)C(C)NS(=O)(=O)c1ccc(F)cc1 (configuration not stated)	-8%[11.4 µM]	24µM*	?	.	0%	-1%
COC(=O)[C@H](Cc1ccccc1)NC(=O)[C@@H](N)CC(=O)OCc1ccccc1	?	1%	-11%	5%[0.501 µM]	14%	?
CCOc1c2ccc(C(=O)NCc3ccco3)cc2nn1CCOC	-10%	-5%	62%	4%[12.7 µM]	-12%	-10%
CCOc1ccc(OCC)c(NC(=O)Cn2cccc2)c1	-12%	1%	14%	-8%[59 µM]	-1%	-36%
O=[N+]([O-])c1cc(S(=O)(=O)N2CCOCC2)ccc1OCc1ccccc1C(F)(F)F	-8%	1%	21%	0%	20%	-21%
CS(=O)(=O)N1CC2(CCCN(C3COC3)C2)Cc2ccccc21 (configuration not stated)	.	.	.	.	-2%[6.33 µM]	.
COc1cccc2c1C(=O)c1c(O)c3c(c(O)c1C2=O)CC(O)(C(C)=O)CC3OC1CC(O)C(O)C(C)O1 (configuration not stated)	?	9.5µM*	?	.	3%	.
COc1ccc(C(=S)N(C)C)cc1OC	-14%	19µM*	?	?	-22%	-16%
Cc1ccc(C(=O)Nc2ccccc2C(=O)O)cc1S(=O)(=O)Nc1ccccc1	-5%	-16%	27%	-7%[59 µM]	-15%	1%
Cc1noc2nc(C(=O)O)nc(N3CCCCC3)c12	40µM*	.	7%	13µM*	-7%	?
CCOC(=O)C1CCCN(C(=O)Cc2ccc(C)cc2)C1 (configuration not stated)	-11%[11.4 µM]	27µM*	-15%	17%	-11%	-6%
COc1ccc(NC2CCCN(C(=O)c3cc4ncccn4n3)C2)cc1 (configuration not stated)	-20%	-11%	-3%	35µM*	0%	-13%
CC(=N)c1c(O)c2ccccc2oc1=O	-8%	-6%	19%	5%	5%	-18%
c1ccc(Cc2ccc(OCCCNC3CCCC3)cc2)cc1	.	.	.	13µM*	.	56µM*
O=c1cc(O)nc(-c2ccccc2)s1	-9%[57.1 µM]	?	-23%	45µM*	?	-14%
COc1ccc([N+](=O)[O-])cc1-n1cccc1	?	-8%	?	5%[59 µM]	-21%	50µM*
O=C(CSc1nnc(CNC(=O)c2cccs2)o1)Nc1ccccc1F	-6%	?	24%	-1%[0.501 µM]	-35%	-6%
COc1cc(OC)cc(-c2ncc3ccccn23)c1	2.8µM*	-7%	?	7.9µM*	251%	32µM*
Cc1ccc(C(=O)Oc2cc(C)[nH]c(=O)c2[N+](=O)[O-])cc1	-7%	0%	45%	-37%	2%	-31%
Cc1cc(C(=O)c2ccccc2)cc(C)c1O	-3%	2%	25%	.	-7%	.
O=C(NC1C(=O)NNC1c1ccccc1)c1ccc(F)cc1 (configuration not stated)	-12%	-12%	38%	-19%[59 µM]	?	5%
CCc1oc2ccccc2c1C(=O)CCN1CCCCC1	-22%	12µM*	39%	1.4µM*	?	8%
